Structures are written as SMILES.

Assay [1] deals with T1, Serine/threonine-protein kinase 17A (Homo sapiens) (UniProt Q9UEE5).
T1 sequence (whole entry): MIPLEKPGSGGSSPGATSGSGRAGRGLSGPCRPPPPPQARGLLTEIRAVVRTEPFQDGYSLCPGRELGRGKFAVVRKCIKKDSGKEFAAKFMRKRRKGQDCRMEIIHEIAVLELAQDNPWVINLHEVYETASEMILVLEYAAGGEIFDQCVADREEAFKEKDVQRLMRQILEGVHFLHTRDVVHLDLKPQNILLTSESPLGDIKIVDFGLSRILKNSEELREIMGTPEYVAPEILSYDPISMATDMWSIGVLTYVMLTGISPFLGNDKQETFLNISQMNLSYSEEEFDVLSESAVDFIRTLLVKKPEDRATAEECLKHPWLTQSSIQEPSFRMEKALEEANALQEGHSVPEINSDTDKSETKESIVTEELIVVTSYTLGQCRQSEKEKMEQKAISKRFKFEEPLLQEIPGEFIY
Conditions: at 10 µM.

In assay [2] the target is T2, Dual specificity tyrosine-phosphorylation-regulated kinase 2 (Homo sapiens) (UniProt Q92630).
T2 sequence (whole entry): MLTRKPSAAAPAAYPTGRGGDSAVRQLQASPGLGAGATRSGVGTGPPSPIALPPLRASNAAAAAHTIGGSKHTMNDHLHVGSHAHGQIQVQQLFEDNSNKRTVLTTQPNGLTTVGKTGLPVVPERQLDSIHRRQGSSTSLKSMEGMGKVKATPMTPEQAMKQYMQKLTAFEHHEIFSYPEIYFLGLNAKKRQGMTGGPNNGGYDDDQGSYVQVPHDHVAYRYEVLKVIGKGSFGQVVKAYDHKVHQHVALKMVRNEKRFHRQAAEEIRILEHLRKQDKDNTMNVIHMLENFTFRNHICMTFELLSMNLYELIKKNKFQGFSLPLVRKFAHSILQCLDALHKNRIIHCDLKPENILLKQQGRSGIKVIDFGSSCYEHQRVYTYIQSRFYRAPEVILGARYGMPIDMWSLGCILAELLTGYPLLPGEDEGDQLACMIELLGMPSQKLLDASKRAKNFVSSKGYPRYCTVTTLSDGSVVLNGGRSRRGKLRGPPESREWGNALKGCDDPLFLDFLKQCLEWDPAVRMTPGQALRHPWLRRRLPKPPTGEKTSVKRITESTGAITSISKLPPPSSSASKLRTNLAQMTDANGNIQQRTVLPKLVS
Conditions: at 1 µM.

For assay [3], the target named is T2, Dual specificity tyrosine-phosphorylation-regulated kinase 2 (Homo sapiens). Conditions: at 10 µM.
In assay [4] the target is T3, Ephrin type-A receptor 1 (Homo sapiens) (UniProt P21709).
T3 sequence (whole entry): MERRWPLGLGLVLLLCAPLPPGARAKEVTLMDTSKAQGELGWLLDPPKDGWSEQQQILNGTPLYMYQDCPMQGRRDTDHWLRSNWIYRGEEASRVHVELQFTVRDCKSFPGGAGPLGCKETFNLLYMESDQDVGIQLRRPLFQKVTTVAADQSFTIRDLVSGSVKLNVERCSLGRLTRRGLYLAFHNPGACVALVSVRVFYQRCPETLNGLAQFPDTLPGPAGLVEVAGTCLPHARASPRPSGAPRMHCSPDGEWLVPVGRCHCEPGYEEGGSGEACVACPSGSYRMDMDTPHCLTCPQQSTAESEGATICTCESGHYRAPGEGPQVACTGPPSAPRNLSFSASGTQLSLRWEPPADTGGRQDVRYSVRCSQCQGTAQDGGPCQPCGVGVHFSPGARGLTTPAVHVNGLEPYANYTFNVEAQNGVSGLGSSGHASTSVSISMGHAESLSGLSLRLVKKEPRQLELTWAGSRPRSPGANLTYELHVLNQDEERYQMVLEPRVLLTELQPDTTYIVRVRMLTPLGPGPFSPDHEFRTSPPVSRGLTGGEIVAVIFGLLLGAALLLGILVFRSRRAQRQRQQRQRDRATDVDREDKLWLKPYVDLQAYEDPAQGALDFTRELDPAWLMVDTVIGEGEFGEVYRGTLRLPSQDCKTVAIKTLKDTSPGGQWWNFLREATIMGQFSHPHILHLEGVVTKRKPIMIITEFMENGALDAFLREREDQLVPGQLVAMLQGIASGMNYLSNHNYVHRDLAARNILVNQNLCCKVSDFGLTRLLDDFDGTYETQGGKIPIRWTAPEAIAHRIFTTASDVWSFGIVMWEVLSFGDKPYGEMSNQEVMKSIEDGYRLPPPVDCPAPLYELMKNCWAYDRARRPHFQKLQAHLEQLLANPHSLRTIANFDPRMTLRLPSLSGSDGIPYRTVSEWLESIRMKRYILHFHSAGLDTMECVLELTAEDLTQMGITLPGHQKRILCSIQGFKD
Conditions: at 1 µM.

Assay [5] deals with T3, Ephrin type-A receptor 1 (Homo sapiens). Conditions: at 10 µM.
For assay [6], the target named is Ephrin type-A receptor 2 (Homo sapiens) (UniProt P29317). Conditions: at 1 µM.
The target is the same in assay [7]. Conditions: at 10 µM.
Assay [8] has as its target T4, Ephrin type-A receptor 3 (Homo sapiens) (UniProt P29320).
T4 sequence (whole entry): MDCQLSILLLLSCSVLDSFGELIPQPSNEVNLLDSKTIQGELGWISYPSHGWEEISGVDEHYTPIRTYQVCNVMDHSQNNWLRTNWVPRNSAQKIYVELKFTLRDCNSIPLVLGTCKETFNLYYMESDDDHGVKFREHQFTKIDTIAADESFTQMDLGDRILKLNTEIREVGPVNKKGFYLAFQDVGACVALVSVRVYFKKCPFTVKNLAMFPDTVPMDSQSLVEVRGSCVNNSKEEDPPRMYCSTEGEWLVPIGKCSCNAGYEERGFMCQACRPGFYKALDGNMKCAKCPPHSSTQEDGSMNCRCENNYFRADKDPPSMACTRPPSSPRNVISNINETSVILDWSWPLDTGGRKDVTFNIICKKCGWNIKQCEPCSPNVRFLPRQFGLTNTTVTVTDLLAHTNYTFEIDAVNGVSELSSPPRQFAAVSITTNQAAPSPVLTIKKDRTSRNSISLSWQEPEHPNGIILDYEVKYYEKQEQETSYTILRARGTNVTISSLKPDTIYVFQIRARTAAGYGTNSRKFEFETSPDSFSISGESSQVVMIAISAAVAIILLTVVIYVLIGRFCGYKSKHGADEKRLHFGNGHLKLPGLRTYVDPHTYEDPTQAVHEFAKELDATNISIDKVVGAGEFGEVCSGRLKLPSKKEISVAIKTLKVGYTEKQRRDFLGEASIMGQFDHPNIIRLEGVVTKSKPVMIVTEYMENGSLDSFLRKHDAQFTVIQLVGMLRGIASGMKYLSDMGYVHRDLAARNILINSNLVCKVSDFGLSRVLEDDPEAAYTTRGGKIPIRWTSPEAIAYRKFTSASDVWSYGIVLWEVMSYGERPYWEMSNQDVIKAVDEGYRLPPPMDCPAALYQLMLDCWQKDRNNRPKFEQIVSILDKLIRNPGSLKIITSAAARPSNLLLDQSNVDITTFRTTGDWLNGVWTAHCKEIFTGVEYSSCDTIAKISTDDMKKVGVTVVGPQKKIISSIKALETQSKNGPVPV
Conditions: at 1 µM.

Ephrin type-A receptor 2 (Homo sapiens), sequence (P29317 whole entry): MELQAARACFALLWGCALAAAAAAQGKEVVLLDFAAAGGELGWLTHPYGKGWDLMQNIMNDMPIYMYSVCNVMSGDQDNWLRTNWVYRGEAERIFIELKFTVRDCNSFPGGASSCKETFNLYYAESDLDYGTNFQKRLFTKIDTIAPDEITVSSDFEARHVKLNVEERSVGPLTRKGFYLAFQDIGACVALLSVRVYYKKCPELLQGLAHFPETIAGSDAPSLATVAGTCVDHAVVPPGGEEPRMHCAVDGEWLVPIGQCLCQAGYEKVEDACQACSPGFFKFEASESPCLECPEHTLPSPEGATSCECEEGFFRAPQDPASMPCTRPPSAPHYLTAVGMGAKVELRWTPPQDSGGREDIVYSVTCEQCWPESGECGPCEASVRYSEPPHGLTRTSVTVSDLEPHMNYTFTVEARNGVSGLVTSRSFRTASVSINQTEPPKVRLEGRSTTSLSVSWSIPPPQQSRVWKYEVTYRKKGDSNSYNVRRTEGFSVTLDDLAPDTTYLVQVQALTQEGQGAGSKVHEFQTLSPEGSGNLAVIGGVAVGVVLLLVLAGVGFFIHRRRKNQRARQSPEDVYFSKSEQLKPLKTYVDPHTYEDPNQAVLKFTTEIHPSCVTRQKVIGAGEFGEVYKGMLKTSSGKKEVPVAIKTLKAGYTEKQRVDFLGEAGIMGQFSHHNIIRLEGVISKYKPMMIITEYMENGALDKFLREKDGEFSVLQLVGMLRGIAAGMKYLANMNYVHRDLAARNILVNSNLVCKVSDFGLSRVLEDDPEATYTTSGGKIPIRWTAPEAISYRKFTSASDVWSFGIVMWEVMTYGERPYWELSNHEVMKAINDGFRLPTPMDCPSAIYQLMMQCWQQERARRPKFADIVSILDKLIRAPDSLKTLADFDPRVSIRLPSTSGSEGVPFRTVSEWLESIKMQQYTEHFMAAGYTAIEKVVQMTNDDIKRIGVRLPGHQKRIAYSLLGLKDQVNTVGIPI

Broadly, the residual activity is the signal under treatment as a percentage of the control signal. With `Cn1nc2c3c(cccc31)C(=O)c1ccccc1-2`, the residual activity was 20% in assay [1]; 91% in assay [2]; 75% in assay [3]; 88% in assay [4]; 68% in assay [5]; 92% in assay [6]. For the same molecule, the residual activity is 97% in assay [7] and 88% in assay [8].
For `Cc1cccc(-c2[nH]c(C(C)(C)C)nc2-c2ccc3c(c2)OCO3)n1`, the residual activity in assay [2] was 94%; in assay [3] it was 104%; in assay [4], 90%; in assay [5], 106%.
On to `Oc1ccc(Nc2nc(-c3ccc(Cl)cc3)cs2)cc1`, for which the residual activity in assay [1] is 96%; in assay [2] it was 104%; in assay [3], 93%; in assay [4], 95%; in assay [5] it was 63%; in assay [6], 88%. For the same molecule, the results for the residual activity in assay [7] and in assay [8] were 113% and 107%, respectively.
With `CC(=O)O/N=C1\C(=C2\C(=O)Nc3cc(Br)ccc32)Nc2ccccc21`, the residual activity was 31% in assay [1]; 96% in assay [2]; 92% in assay [3]; 84% in assay [4]; 71% in assay [5]; 92% in assay [6]. Further, the residual activity stood at 59% in assay [7] and 74% in assay [8].
Turning to `Cn1cc(/C=C2\C(=O)Nc3ccc(S(N)(=O)=O)cc32)c2ccccc21`, the residual activity was found to be 3% in assay [1]; 102% in assay [2]; 99% in assay [3]; 89% in assay [4]; 107% in assay [5]; 100% in assay [6]. The values for the residual activity in assay [7] and in assay [8] were 72% and 50%, respectively.
Regarding `Nc1nc(Nc2ccc(S(N)(=O)=O)cc2)nn1C(=S)Nc1c(F)cccc1F`, the residual activity was 4% in assay [1]; 49% in assay [2]; -1% in assay [3]; 1% in assay [4]; 3% in assay [5]; 13% in assay [6]. For the same molecule, the residual activity is -2% in assay [7] and 65% in assay [8].
As to `N#CC(C#N)=C(N)/C(C#N)=C/c1ccc(O)cc1`, the residual activity in assay [2] stood at 85%; in assay [3], 93%.
Take `Cc1cncc2cccc(S(=O)(=O)N3CCCN(C(=O)CN)C[C@H]3C)c12`: the residual activity in assay [2] is 91%; in assay [3], 94%; in assay [4], 54%; in assay [5], 7%; in assay [6], 92%; in assay [7], 56%. Also, the residual activity in assay [8] turned out to be 96%.
Regarding `COc1ccc(S(=O)(=O)N(CCO)c2ccccc2CN(C)C/C=C/c2ccc(Cl)cc2)cc1`, the residual activity in assay [1] is 87%; in assay [2], 100%; in assay [3] it was 91%; in assay [4], 97%; in assay [5], 76%; in assay [6], 96%. The residual activity in assay [7] was 86%; in assay [8], 97%.
As to `Nc1ccc2ncnc(NCCc3ccc(Oc4ccccc4)cc3)c2c1`, the residual activity came out at 48% in assay [1]; 103% in assay [2]; 92% in assay [3]; 107% in assay [4]; 87% in assay [5]; 98% in assay [6]. Further, the residual activity in assay [7] turned out to be 91%; in assay [8], 95%.
On to `CC#CC(=O)Nc1cc2c(Nc3ccc(F)c(Cl)c3)ncnc2cn1`, for which the residual activity in assay [1] is 105%; in assay [2], 102%; in assay [3], 93%; in assay [4], 102%; in assay [5], 105%; in assay [6], 100%. For the same molecule, the residual activity in assay [7] came to 101%; in assay [8], 113%.
For `Oc1ccc(-c2nc(-c3ccc(F)cc3)c(-c3ccncc3)[nH]2)cc1`, the residual activity in assay [2] came to 99%; in assay [3], 76%; in assay [4] it was 87%; in assay [5] it was 16%; in assay [6], 93%; in assay [7], 57%. For the same molecule, in assay [8], the residual activity was found to be 105%.

For the origin of these results see ChEMBL document CHEMBL2218924, “A broad activity screen in support of a chemogenomic map for kinase signalling research and drug discovery” (Biochem J, 2013).
